As usually defined, the viability is a read-out of living cells in per cent, often relative to untreated cells.

Test [1] in a line: Quantitative High-Throughput drug screen in 47 multiple myeloma cell lines against the NCATS MIPE library collection: MMM1_PLB cell viability assay (AID 1918976). Also: nearly all actives have a fitted effect of over 35% in size. Summed up:
(§1)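 500 cells/well per myeloma line exposed to pinned MIPE 4.0 compounds for 48 h at 37 °C, 5% CO2. Viability read as ATP by CellTiter-Glo luminescence, normalised to DMSO-only (100%) and media-only (0%) wells.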

A short description of test [2]: Quantitative High-Throughput drug screen in 47 multiple myeloma cell lines against the NCATS MIPE library collection: MOLP8_DSMZ cell viability assay (AID 1918977). Also: nearly all actives have a fitted effect of over 45% in size. The method, boiled down:
as §1

Test [3] in a line: Quantitative High-Throughput drug screen in 47 multiple myeloma cell lines against the NCATS MIPE library collection: OCIMY1_PLB cell viability assay (AID 1918979). Also: nearly all actives have a fitted effect of over 35% in size. Summed up:
as §1

A short description of test [4]: Quantitative High-Throughput drug screen in 47 multiple myeloma cell lines against the NCATS MIPE library collection: MM1R_ATCC cell viability assay (AID 1918981). Also: nearly all actives have a fitted effect of over 35% in size. Summed up:
as §1

A short description of test [5]: Quantitative High-Throughput drug screen in 47 multiple myeloma cell lines against the NCATS MIPE library collection: L363_DSMZ cell viability assay (AID 1918984). Also: nearly all actives have a fitted effect of over 40% in size. Summed up:
as §1

Test [6] can be described thus: Quantitative High-Throughput drug screen in 47 multiple myeloma cell lines against the NCATS MIPE library collection: OCIMY7_PLB cell viability assay (AID 1918987). Also: nearly all actives have a fitted effect of over 65% in size. Summed up:
as §1

Test [7] is described as follows: Quantitative High-Throughput drug screen in 47 multiple myeloma cell lines against the NCATS MIPE library collection: OCIMY5_PLB cell viability assay (AID 1918988). Also: nearly all actives have a fitted effect of over 65% in size. The method, boiled down: as §1
The nature of test [8]: Quantitative High-Throughput drug screen in 47 multiple myeloma cell lines against the NCATS MIPE library collection: OPM1_PLB cell viability assay (AID 1918989). Also: nearly all actives have a fitted effect of over 40% in size. Summed up: as §1
The nature of test [9]: Quantitative High-Throughput drug screen in 47 multiple myeloma cell lines against the NCATS MIPE library collection: SKMM1_PLB cell viability assay (AID 1919863). Also: nearly all actives have a fitted effect of over 35% in size. As to conditions: SKMM1 myeloma viability, CellTiter-Glo ATP, 48 h; viability: active compounds read low. Summed up:
as §1
For orientation: ATP-based viability assays read luminescence as a measure of living cells.

The nature of test [10]: Quantitative High-Throughput drug screen in 47 multiple myeloma cell lines against the NCATS MIPE library collection: U266_ATCC cell viability assay (AID 1919864). Also: nearly all actives have a fitted effect of over 35% in size. The method, boiled down: as §1
The nature of test [11]: Quantitative High-Throughput drug screen in 47 multiple myeloma cell lines against the NCATS MIPE library collection: XG1_PLB cell viability assay (AID 1919866). Also: nearly all actives have a fitted effect of over 35% in size. Summed up:
as §1

Test [12] can be described thus: Quantitative High-Throughput drug screen in 47 multiple myeloma cell lines against the NCATS MIPE library collection: NCIH929_DSMZ cell viability assay (AID 1918978). Also: nearly all actives have a fitted effect of over 35% in size. Summed up:
as §1

A short description of test [13]: Quantitative High-Throughput drug screen in 47 multiple myeloma cell lines against the NCATS MIPE library collection: MM1S_ATCC cell viability assay (AID 1918980). Also: nearly all actives have a fitted effect of over 45% in size. Summed up:
as §1

The nature of test [14]: Quantitative High-Throughput drug screen in 47 multiple myeloma cell lines against the NCATS MIPE library collection: UTMC2_PLB cell viability assay (AID 1919868). Also: nearly all actives have a fitted effect of over 55% in size. As to conditions: CellTiter-Glo ATP luminescence, 48 h; viability (% of DMSO control): at 45.8 µM (top of the series). The method, boiled down:
as §1

A short description of test [15]: Quantitative High-Throughput drug screen in 47 multiple myeloma cell lines against the NCATS MIPE library collection: KMS26_JCRB cell viability assay (AID 1918975). Also: nearly all actives have a fitted effect of over 45% in size. Summed up: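 Myeloma cells (500 per well) were exposed to MIPE 4.0 compounds by pin transfer and incubated 48 hours at 37C, 5% CO2. Viability was read as ATP by CellTiter-Glo luminescence, normalised to DMSO (100%) and media-only (0%) wells.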

A short description of test [16]: Quantitative High-Throughput drug screen in 47 multiple myeloma cell lines against the NCATS MIPE library collection: KMS34_JCRB cell viability assay (AID 1918985). Also: nearly all actives have a fitted effect of over 40% in size. Summed up:
as §1

Test [17] is described as follows: Quantitative High-Throughput drug screen in 47 multiple myeloma cell lines against the NCATS MIPE library collection: XG6_PLB cell viability assay (AID 1919865). Also: nearly all actives have a fitted effect of over 40% in size. Summed up:
as §1

A short description of test [18]: Quantitative High-Throughput drug screen in 47 multiple myeloma cell lines against the NCATS MIPE library collection: VP6_DJ cell viability assay (AID 1919867). Also: nearly all actives have a fitted effect of over 40% in size. The method, boiled down: as §1
A short description of test [19]: Quantitative High-Throughput drug screen in 47 multiple myeloma cell lines against the NCATS MIPE library collection: KMS28PE_JCRB cell viability assay (AID 1918983). Also: nearly all actives have a fitted effect of over 35% in size. The method, boiled down:
as §1

Test [20] is described as follows: Quantitative High-Throughput drug screen in 47 multiple myeloma cell lines against the NCATS MIPE library collection: LP1_DSMZ cell viability assay (AID 1918982). Also: nearly all actives have a fitted effect of over 35% in size. The method, boiled down:
as §1

The structures appear in SMILES notation. Inconclusive results are not listed. Unmarked numbers belong to inactive results. Calls of active or inactive are those of the source. Calls follow the shape of the dose curve; as a rule, active = well fitted curve in the direction sought with a large enough effect; inconclusive = small, poorly fitted or top-dose-only effect, or another doubt; inactive = no such curve, though single readings can be large; an effect the other way counts as inactive or inconclusive.
Potency is read from the fitted curve at half-maximal effect.

Regarding `CN(C)C(=O)c1ccc(S(=O)(=O)c2ccc(NC(=O)[C@@](C)(O)C(F)(F)F)c(Cl)c2)cc1`, the Potency in test [1] was 8.33 µM (active); in [4], 14.8 µM (active); in test [5], 10.5 µM (active); in test [6], 11.8 µM (active); in test [7] it was 20.9 µM (active); in test [11] it was 3.32 µM (active). The Potency entry in test [2], in test [3], in test [8] and in [10] was “inactive” throughout. Also, in test [9], the viability is 99.9%.

Consider `N#CC[C@H](C1CCCC1)n1cc(-c2ncnc3[nH]ccc23)cn1`, for which the Potency is 16.6 µM (active) in test [1]; 4.18 µM (active) in [13]; 18.7 µM (active) in test [6]; 20.9 µM (active) in [7]; 6.62 µM (active) in test [8]; 6.62 µM (active) in test [9]. Further, the results for the Potency in test [10] and in test [14] were 18.7 µM (active) and 9.35 µM (active), respectively. Also, the Potency result in test [2], in test [12] and in test [3] was “inactive” each time.

For the compound `Cc1cc(C=c2sc3nc4ccccc4n3c2=O)c(C)n1-c1ccccc1`, the Potency in test [15] was 5.9 µM (active); in test [4], 7.43 µM (active); in test [16] it was 14.8 µM (active); in [7] it was 4.69 µM (active). The Potency result in test [12], in test [3], in [17] and in test [18] was “inactive” each time.

Consider `COc1ccc2nc(S(=O)Cc3ncc(C)c(OC)c3C)[nH]c2c1` (stereo unspecified), for which the Potency entry in [15] and in [7] was “inactive” each time. Moreover, the Potency in test [12] is 10.5 µM (active); in test [13], 18.7 µM (active); in test [6] it was 16.6 µM (active); in [18] it was 16.6 µM (active). Besides, in test [14], the viability (% of DMSO control) is 120% (active).

As to `Cc1[nH]c(=O)c(C#N)cc1-c1ccc2nccn2c1`, the Potency result in test [15], in test [12], in [19], in [6], in test [8] and in test [10] was “inactive” in each case. Besides, the Potency result in test [17] and in test [11] was “inactive” in each case.

Turning to `Cc1cnc(Nc2ccc(OCCN3CCCC3)cc2)nc1Nc1cccc(S(=O)(=O)NC(C)(C)C)c1`, the Potency result in test [15], in [12], in test [3], in [4], in [20] and in test [17] was “inactive” each time. Further, the results for the Potency in [5], in test [11] and in [18] were 0.296 µM (active), 0.469 µM (active) and 0.332 µM (active), respectively.

On to `O=c1[nH]c(-c2ccc(C(F)(F)F)cc2)nc2c1CSCC2`, for which the Potency in test [1] was 7.43 µM (active); in test [12] it was 18.7 µM (active); in test [13], 18.7 µM (active); in test [7], 5.26 µM (active); in test [10], 18.7 µM (active). In addition, the Potency entry in test [2], in test [19], in test [5] and in [11] was “inactive” each time.

Take `CS(=O)(=O)Oc1ccc2c(NC(N)=O)c(C(=O)c3ccc(Cl)cc3Cl)oc2c1`: the Potency result in test [15], in test [3], in [4], in test [20], in test [19] and in test [16] was “inactive” throughout. The Potency entry in test [7] is “inactive”. The Potency in test [12] was 9.35 µM (active); in test [13] it was 2.96 µM (active); in test [5], 6.62 µM (active); in test [8] it was 20.9 µM (active); in [10], 11.8 µM (active); in [17], 16.6 µM (active). For the same compound, the Potency in [11] was 20.9 µM (active); in test [18] it was 9.35 µM (active); in test [14] it was 16.6 µM (active). Also, in test [9], the viability was 128%.

`O=C(NOC[C@H](O)CO)c1ccc(F)c(F)c1Nc1ccc(I)cc1F`: the Potency result in test [15], in test [3], in [20] and in [7] was “inactive” in each case. The Potency is 0.059 µM (active) in test [12]; 16.6 µM (active) in test [13]; 2.96 µM (active) in [19]; 0.0148 µM (active) in [6]; 1.48 µM (active) in test [8]; 16.6 µM (active) in [10]. The Potency in test [17] is 0.0074 µM (active); in test [11], 0.0296 µM (active); in test [18] it was 0.0372 µM (active).

Consider `COc1cc(Oc2ccnc3cc(OC)c(OC)cc23)ccc1NC(=O)NC(C)c1nccs1` (stereo unspecified), for which the Potency in [1] is 16.6 µM (active); in test [4], 18.7 µM (active); in test [7] it was 16.6 µM (active); in test [8], 20.9 µM (active). Further, the Potency entry in test [2], in [12], in test [10] and in test [14] was “inactive” throughout.

As to `Cc1cc(-c2ccc(CC(=O)Nc3ccc(-c4cccnc4)cc3)cc2)ccn1`, the Potency was 20.9 µM (active) in test [1]; 23.5 µM (active) in [12]; 13.2 µM (active) in test [19]; 23.5 µM (active) in test [6]; 16.6 µM (active) in test [7]; 20.9 µM (active) in [8]. The Potency was 18.7 µM (active) in test [11] and 11.8 µM (active) in test [18]. The Potency entry in test [2], in test [13] and in test [4] was “inactive” throughout.

Consider `CC1(C)Cc2c(-c3ccccc3)c(-c3ccc(Cl)cc3)c(CC(=O)O)n2C1`, for which the Potency was 20.9 µM (active) in test [1]; 20.9 µM (active) in [2]; 23.5 µM (active) in [3]; 26.4 µM (active) in [13]; 20.9 µM (active) in test [9]; 18.7 µM (active) in [10]. The Potency was 18.7 µM (active) in [17], 14.8 µM (active) in [11], 14.8 µM (active) in test [18] and 16.6 µM (active) in [14].

Take `NCCc1ccc(O)c(O)c1`: the Potency in test [1] was 7.43 µM (active); in [2] it was 20.9 µM (active); in test [13], 20.9 µM (active); in [5], 23.5 µM (active); in test [16] it was 8.33 µM (active); in test [7] it was 20.9 µM (active). In addition, the Potency in [10] and in test [18] was 23.5 µM (active) throughout.

For the compound `Cc1cc2c(C(C)C)c(O)c(O)c(C=O)c2c(O)c1-c1c(C)cc2c(C(C)C)c(O)c(O)c(C=O)c2c1O`, the Potency was 18.7 µM (active) in [1]; 9.35 µM (active) in test [12]; 14.8 µM (active) in test [3]; 16.6 µM (active) in test [13]; 13.2 µM (active) in [4]; 16.6 µM (active) in [20]. Moreover, the Potency in [19] was 18.7 µM (active); in test [16], 11.8 µM (active); in test [6] it was 8.33 µM (active); in [7], 14.8 µM (active); in [8] it was 10.5 µM (active); in test [9], 29.6 µM (active). The Potency is 7.43 µM (active) in [17], 8.33 µM (active) in test [11], 5.9 µM (active) in [18] and 5.9 µM (active) in test [14].

Source of the values: PubChem BioAssay (NCATS).
